Results filed as inconclusive are left out. The source made the active and inactive calls. The calls were made as follows, unless noted: active = hit-call score of the fitted dose curve at least 0.9, where 1 is the maximum; inactive = score below 0.9.
Legend:
[1] = molecular target: Oxysterols receptor LXR-alpha (Homo sapiens) (UniProt Q13133); assay: ATG_LXRa_TRANS: Attagene TRANS-FACTORIAL HepG2 Assay for human Liver X Receptor alpha (LXRa) (AID 2282980; active = hit-call score of the fitted dose curve at least 0.9, where 1 is the maximum); conditions: HepG2 Attagene TRANS reporter, LXRa transactivation
Procedure, shortened: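 HepG2 cells were transiently transfected with multiplexed reporter units driven by chimeric LXRa–GAL4 fusion proteins, then dosed for 24 h. Reporter mRNA was quantified by RT-PCR, fluorescent labelling and capillary electrophoresis; gain of signal fitted against DMSO baseline.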

[2] = molecular target: Oxysterols receptor LXR-beta (Homo sapiens) (UniProt P55055); assay: ATG_LXRb_TRANS: Attagene TRANS-FACTORIAL HepG2 Assay for human Liver X Receptor beta (LXRb) (AID 2282981; active = hit-call score of the fitted dose curve at least 0.9, where 1 is the maximum); conditions: HepG2 Attagene TRANS GAL4-LXRb reporter, mRNA
Procedure, shortened: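 Gain-of-signal mRNA reporter endpoint, DMSO as negative control. Transiently transfected HepG2 cells carrying the NR-Gal4 chimera and GAL4-UAS reporter units were treated 24 h; transcripts quantified by RT-PCR and capillary electrophoresis fluorescence.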

[3] = molecular target: Hepatocyte nuclear factor 4-alpha (Homo sapiens) (UniProt P41235); assay: ATG_HNF4a_TRANS: Attagene TRANS-FACTORIAL HepG2 Assay for human Hepatocyte Nuclear Factor 4 alpha (HNF4a) (AID 2282982; active = hit-call score of the fitted dose curve at least 0.9, where 1 is the maximum); conditions: HepG2 HNF4a transactivation reporter, mRNA readout
Procedure, shortened: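 Gain-of-signal mRNA induction, relative to DMSO vehicle, was read after 24 h compound treatment of HepG2 cells bearing transfected GAL4-UAS reporters. Detection used RT-PCR, 6-FAM primer extension and capillary electrophoresis.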

[4] = ATG_M_06_TRANS: Attagene TRANS-FACTORIAL HepG2 Assay for M06 Transcription Factor (Internal Marker) (AID 2282983; active = hit-call score of the fitted dose curve at least 0.9, where 1 is the maximum); conditions: HepG2 Attagene TRANS M06 internal marker reporter
Procedure, shortened: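 HepG2 cells transiently transfected with multiplexed GAL4-UAS reporter transcription units; after 24 h compound exposure, reporter mRNA measured by RT-PCR, FAM-labelled primer extension, HpaI digestion and capillary electrophoresis. Gain-of-signal fitted versus DMSO baseline; background control readout.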

[5] = ATG_M_32_TRANS: Attagene TRANS-FACTORIAL HepG2 Assay for M32 Transcription Factor (Internal Marker) (AID 2282984; active = hit-call score of the fitted dose curve at least 0.9, where 1 is the maximum); conditions: HepG2 Attagene TRANS M32 internal marker reporter
Procedure, shortened: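 Capillary electrophoresis of 6-FAM-labelled reporter fragments gives the signal; data fitted for gain over DMSO negative control. Source: HepG2 cells bearing transient multiple reporter transcription units, 24 h exposure.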

[6] = molecular target: Nuclear receptor subfamily 4 group A member 2 (Homo sapiens) (UniProt P43354); assay: ATG_NURR1_TRANS: Attagene TRANS-FACTORIAL HepG2 Assay for human Nuclear Receptor Related Protein 1 (NURR1) (AID 2282985; active = hit-call score of the fitted dose curve at least 0.9, where 1 is the maximum); conditions: HepG2 Attagene TRANS reporter, mRNA readout
Procedure, shortened: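 HepG2 / transient MRTU transfection / 24 h compound exposure / RT-PCR + CE fluorescence of reporter mRNA / gain-of-signal vs DMSO.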

[7] = molecular target: Transcriptional activator Myb (Homo sapiens) (UniProt P10242); assay: ATG_Myb_CIS: Attagene CIS-FACTORIAL HepG2 Assay for human Myeloblastosis (Myb) Proto-Oncogene Transcription Factor (AID 2282986); conditions: HepG2 Attagene CIS-FACTORIAL Myb reporter transcription; actives raise or lower the signal
Procedure, shortened: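 Reporter mRNA is quantified by RT-PCR and capillary electrophoresis 24 h after dosing HepG2 cells transfected with cis-regulated reporter units, which track endogenous transcription factor activity. Gain and loss of signal are fitted versus DMSO baseline.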

[8] = ATG_NFI_CIS: Attagene CIS-FACTORIAL HepG2 Assay for human Nuclear Factor I (NFI) (AID 2282989); conditions: HepG2 cis-regulatory reporter, NFI response element transcription; actives raise or lower the signal
Procedure, shortened: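 Reporter transcription driven by endogenous transcription factors in HepG2 cells; 24 h treatment. Quantitation by labelled RT-PCR fragments on capillary electrophoresis, gain- or loss-of-signal relative to DMSO.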

[9] = molecular target: Myc proto-oncogene protein (Homo sapiens) (UniProt P01106); assay: ATG_Myc_CIS: Attagene CIS-FACTORIAL HepG2 Assay for human Myelocytomatosis (Myc) Proto-Oncogene Transcription Factor (AID 2282990); conditions: HepG2, Attagene cis-reporter transcription factor activity; actives raise or lower the signal
Procedure, shortened: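 Transiently transfected HepG2 cells bearing cis-promoter reporter units for endogenous transcription factors; 24 h exposure. Reporter mRNA measured by RT-PCR, 6-FAM primer extension, HpaI cut and capillary electrophoresis; bidirectional fit relative to DMSO.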

[10] = ATG_NF_kB_CIS: Attagene CIS-FACTORIAL HepG2 Assay for human Nuclear Factor Kappa B (NF-kB) (AID 2282991); conditions: HepG2 Attagene cis-factorial NF-kB reporter mRNA; actives raise or lower the signal
Procedure, shortened: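 Readout is reporter transcript level, gain or loss versus DMSO, measured 24 h post-dose via RT-PCR, fluorescent labelling and capillary electrophoresis. Human HepG2 liver cells carried transiently transfected CIS reporter constructs reflecting endogenous factors.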

[11] = ATG_NRF2_ARE_CIS: Attagene CIS-FACTORIAL HepG2 Assay for human Nuclear Factor Erythroid 2 Related Factor 2 (NFR2) response to Antioxidant Response Elements (ARE) (AID 2282992); conditions: HepG2 Attagene ARE/NRF2 reporter, transcription factor activity; actives raise or lower the signal
Procedure, shortened: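 Cis-factorial assay: transfected HepG2 reporter library, 24 h dosing, mRNA readout via RT-PCR/CE; DMSO-referenced bidirectional analysis.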

[12] = ATG_Oct_MLP_CIS: Attagene CIS-FACTORIAL HepG2 Assay for human Octamer-Binding Transcription Factor (Oct) (AID 2282993); conditions: HepG2 Attagene cis-factorial Oct reporter, mRNA; actives raise or lower the signal
Procedure, shortened: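 Transfected HepG2 cells, 24 h treatment. Reporter mRNA quantified by RT-PCR–capillary electrophoresis; bidirectional fitting against DMSO.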

[13] = BSK_3C_TissueFactor: BioMAP Diversity Plus: 3C Assay for Tissue Factor Biomarker Activity (AID 2282997); conditions: BioMAP 3C HUVEC, tissue factor biomarker readout; actives raise or lower the signal
Procedure, shortened: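 Primary human umbilical vein endothelial cells in the 3C system were exposed to test chemical for 24 h, then Tissue Factor measured by ELISA. Activity was fitted bidirectionally against DMSO as negative control and baseline.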

[14] = BSK_3C_uPAR: BioMAP Diversity Plus: 3C Assay for Urokinase-type plasminogen activator receptor (uPAR) Biomarker Activity (AID 2282998); conditions: BioMAP 3C HUVEC, uPAR biomarker ELISA; actives raise or lower the signal
Procedure, shortened: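 Readout: ELISA for surface uPAR. System: human umbilical vein endothelial primary cells, 24 h after chemical exposure. Analysis: bidirectional fit, DMSO baseline.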

[15] = BSK_3C_VCAM1: BioMAP Diversity Plus: 3C Assay for Vascular cell adhesion molecule 1 (VCAM1) Biomarker Activity (AID 2282999); conditions: BioMAP 3C HUVEC, VCAM1 ELISA, cytokine-stimulated; actives raise or lower the signal
Procedure, shortened: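 Human umbilical vein endothelial cells (3C system), biomarker read by ELISA 24 h after dosing; bidirectional fit against DMSO baseline. Cytotoxicity tracked by SRB total-protein staining in parallel cultures at biomarker time.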

[16] = molecular target: Bile acid receptor (Homo sapiens) (UniProt Q96RI1); assay: ATG_FXR_TRANS: Attagene TRANS-FACTORIAL HepG2 Assay for Farnesoid X Receptor (FXR) (AID 2282979; active = hit-call score of the fitted dose curve at least 0.9, where 1 is the maximum;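 also: hits raise reporter mRNA above DMSO so AC50 marks FXR activation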); conditions: HepG2 Attagene TRANS FXR-GAL4 reporter transcription
Procedure, shortened: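 HepG2 cells transiently transfected with reporter constructs in which a chimeric FXR-GAL4 protein drives a GAL4-UAS reporter; 24 h compound exposure. Reporter mRNA measured by RT-PCR, FAM labelling, HpaI digestion and capillary electrophoresis; gain-of-signal versus DMSO.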

[17] = molecular target: Nuclear respiratory factor 1 (Homo sapiens) (UniProt Q16656); assay: ATG_NRF1_CIS: Attagene CIS-FACTORIAL HepG2 Assay for human Nuclear Respiratory Factor 1 (NRF1) Orphan Gene (AID 2282987); conditions: HepG2 NRF1 cis-element reporter, Attagene multiplex; actives raise or lower the signal
Procedure, shortened: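 Endogenous NRF1-driven reporter transcription in transfected HepG2 cells after 24 h treatment. Readout: RT-PCR products, 6-FAM labelled and resolved by capillary electrophoresis; changes fitted both directions relative to DMSO.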

[18] = molecular target: Cellular tumor antigen p53 (Homo sapiens) (UniProt P04637); assay: ATG_p53_CIS: Attagene CIS-FACTORIAL HepG2 Assay for human p53 Transcription Factor (AID 2282994); conditions: HepG2 p53 cis-element reporter, Attagene mRNA; actives raise or lower the signal
Procedure, shortened: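 Using HepG2 hepatoma cells carrying cis-acting multiplexed reporters, mRNA induction is detected after a 24 h exposure. Gain- and loss-of-signal responses are fitted relative to DMSO-treated cells.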

Measured: outcome

Chain of Nuclear receptor subfamily 4 group A member 2 (Homo sapiens) (P43354 whole entry, looked up): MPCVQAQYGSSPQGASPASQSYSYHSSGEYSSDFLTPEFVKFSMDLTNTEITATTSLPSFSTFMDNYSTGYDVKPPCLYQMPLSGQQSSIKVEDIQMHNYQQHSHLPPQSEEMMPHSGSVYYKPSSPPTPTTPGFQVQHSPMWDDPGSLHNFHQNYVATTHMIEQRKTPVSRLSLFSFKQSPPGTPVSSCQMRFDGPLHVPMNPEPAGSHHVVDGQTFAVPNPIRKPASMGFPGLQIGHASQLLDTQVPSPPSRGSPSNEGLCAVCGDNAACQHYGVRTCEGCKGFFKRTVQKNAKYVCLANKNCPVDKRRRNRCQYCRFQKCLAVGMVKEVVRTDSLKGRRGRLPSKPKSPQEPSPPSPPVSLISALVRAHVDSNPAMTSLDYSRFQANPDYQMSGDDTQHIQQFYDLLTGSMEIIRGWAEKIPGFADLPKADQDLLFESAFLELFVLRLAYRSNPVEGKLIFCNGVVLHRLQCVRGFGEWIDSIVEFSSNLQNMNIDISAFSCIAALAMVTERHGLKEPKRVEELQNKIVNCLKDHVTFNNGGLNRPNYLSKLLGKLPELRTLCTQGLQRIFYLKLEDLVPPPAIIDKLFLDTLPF
Chain of Nuclear respiratory factor 1 (Homo sapiens) (Q16656 whole entry, looked up): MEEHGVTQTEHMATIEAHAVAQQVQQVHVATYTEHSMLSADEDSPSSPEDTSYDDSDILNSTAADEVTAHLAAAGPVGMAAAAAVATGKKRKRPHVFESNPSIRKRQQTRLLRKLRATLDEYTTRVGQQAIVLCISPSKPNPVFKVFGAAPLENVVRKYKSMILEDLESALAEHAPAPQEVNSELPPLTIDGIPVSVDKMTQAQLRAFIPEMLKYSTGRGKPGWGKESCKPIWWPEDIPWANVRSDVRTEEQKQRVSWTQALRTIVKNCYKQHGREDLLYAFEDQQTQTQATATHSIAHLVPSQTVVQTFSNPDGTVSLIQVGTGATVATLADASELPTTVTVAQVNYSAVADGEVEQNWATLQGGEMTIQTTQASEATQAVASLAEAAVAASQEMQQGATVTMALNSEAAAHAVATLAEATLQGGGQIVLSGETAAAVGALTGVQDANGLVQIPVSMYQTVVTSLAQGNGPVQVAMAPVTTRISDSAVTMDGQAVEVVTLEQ
Chain of Myc proto-oncogene protein (Homo sapiens) (P01106 whole entry, looked up): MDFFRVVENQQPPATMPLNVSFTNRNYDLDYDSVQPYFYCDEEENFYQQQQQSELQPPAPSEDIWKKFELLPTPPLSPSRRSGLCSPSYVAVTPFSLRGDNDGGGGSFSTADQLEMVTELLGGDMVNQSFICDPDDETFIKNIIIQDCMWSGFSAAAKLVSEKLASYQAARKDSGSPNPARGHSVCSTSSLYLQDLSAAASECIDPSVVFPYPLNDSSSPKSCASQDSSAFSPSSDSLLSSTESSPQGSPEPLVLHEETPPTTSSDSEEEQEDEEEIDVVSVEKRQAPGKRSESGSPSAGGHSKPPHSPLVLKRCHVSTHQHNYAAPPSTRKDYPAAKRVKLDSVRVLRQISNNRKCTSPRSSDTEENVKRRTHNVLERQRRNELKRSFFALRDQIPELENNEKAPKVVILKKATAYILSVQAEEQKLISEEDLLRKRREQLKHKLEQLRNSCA
Chain of Oxysterols receptor LXR-alpha (Homo sapiens) (Q13133 whole entry, looked up, the tested form may be a part): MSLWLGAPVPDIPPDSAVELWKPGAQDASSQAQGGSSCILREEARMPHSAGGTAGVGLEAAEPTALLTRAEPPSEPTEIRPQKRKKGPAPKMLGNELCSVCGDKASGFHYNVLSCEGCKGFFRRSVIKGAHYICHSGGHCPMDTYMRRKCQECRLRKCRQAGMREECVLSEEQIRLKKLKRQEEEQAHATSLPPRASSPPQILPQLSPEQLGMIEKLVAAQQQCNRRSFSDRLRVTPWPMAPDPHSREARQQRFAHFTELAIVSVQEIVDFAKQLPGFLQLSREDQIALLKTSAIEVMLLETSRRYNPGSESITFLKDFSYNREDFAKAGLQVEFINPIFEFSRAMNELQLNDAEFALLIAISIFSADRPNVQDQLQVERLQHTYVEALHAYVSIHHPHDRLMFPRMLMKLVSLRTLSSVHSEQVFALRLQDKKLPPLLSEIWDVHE
Chain of Hepatocyte nuclear factor 4-alpha (Homo sapiens) (P41235 whole entry, looked up, the tested form may be a part): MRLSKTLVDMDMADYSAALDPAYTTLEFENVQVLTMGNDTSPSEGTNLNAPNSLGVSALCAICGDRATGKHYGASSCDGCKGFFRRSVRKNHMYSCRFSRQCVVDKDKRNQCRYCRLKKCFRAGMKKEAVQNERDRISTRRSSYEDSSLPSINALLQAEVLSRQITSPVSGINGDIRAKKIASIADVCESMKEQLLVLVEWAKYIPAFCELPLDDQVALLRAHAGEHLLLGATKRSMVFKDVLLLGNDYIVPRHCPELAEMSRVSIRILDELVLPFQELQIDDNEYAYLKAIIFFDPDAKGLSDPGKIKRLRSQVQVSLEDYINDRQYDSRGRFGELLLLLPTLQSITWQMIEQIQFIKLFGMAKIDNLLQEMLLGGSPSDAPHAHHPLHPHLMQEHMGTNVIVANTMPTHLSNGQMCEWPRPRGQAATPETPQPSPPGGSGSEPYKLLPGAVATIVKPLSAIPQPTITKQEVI
Chain of Transcriptional activator Myb (Homo sapiens) (P10242 whole entry, looked up): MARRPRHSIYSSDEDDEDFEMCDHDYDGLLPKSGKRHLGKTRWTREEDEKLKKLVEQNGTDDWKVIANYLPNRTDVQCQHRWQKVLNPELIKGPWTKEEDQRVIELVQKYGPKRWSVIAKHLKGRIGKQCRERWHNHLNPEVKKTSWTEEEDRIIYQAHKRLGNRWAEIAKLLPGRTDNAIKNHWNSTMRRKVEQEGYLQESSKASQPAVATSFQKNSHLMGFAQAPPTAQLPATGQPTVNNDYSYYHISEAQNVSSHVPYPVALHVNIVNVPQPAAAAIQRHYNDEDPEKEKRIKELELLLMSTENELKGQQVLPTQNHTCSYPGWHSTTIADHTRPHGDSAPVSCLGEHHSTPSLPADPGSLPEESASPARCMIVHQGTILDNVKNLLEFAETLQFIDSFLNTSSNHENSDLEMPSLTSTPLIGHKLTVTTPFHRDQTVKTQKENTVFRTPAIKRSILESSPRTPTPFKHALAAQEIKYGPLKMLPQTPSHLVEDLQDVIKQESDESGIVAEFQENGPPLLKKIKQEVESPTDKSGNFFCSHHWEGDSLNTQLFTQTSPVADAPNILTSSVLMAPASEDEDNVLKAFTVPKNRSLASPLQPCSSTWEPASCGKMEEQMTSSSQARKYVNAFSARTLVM
Chain of Cellular tumor antigen p53 (Homo sapiens) (P04637 whole entry, looked up): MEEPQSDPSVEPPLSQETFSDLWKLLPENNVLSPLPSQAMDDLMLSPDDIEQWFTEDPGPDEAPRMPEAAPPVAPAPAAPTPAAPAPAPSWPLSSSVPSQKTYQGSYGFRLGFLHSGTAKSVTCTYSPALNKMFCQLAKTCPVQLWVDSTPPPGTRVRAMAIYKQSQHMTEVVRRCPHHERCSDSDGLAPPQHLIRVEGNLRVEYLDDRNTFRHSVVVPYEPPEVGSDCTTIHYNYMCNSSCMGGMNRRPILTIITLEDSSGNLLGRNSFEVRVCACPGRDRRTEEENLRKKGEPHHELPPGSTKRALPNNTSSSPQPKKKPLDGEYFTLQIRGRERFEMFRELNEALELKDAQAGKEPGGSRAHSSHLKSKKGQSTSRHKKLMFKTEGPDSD
Chain of Oxysterols receptor LXR-beta (Homo sapiens) (P55055 whole entry, looked up, the tested form may be a part): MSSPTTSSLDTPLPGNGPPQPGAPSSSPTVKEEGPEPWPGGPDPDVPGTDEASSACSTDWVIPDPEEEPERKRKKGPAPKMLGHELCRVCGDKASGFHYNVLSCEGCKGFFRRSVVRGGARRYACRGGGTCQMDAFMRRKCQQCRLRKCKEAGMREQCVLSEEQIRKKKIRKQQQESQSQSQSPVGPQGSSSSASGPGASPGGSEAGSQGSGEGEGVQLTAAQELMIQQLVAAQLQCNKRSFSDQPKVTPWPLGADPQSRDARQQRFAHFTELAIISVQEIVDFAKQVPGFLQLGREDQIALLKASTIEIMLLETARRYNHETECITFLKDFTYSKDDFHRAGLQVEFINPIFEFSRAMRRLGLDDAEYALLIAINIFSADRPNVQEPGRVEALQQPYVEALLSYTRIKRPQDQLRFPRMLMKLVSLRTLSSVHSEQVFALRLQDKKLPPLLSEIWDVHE
Chain of Bile acid receptor (Homo sapiens) (Q96RI1 whole entry, looked up, the tested form may be a part): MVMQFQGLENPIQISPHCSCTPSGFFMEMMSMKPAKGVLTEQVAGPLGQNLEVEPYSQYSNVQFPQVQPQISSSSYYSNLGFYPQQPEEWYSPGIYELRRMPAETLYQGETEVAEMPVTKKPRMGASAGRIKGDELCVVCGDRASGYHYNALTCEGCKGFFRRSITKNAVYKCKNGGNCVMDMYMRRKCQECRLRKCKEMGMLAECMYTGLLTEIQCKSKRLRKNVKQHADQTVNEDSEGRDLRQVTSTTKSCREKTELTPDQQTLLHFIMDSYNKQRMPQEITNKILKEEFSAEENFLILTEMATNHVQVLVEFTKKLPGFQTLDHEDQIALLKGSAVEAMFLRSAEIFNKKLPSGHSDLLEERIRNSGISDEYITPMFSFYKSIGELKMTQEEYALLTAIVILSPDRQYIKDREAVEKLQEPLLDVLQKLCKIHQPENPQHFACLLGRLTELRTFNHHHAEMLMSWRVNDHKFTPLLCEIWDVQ

OCCN1CCOCC1
not listed: [16] | [17] | [18]
inactive: all other assays above

CCc1cccc(O)c1
not listed: [2] | [5] | [6] | [10] | [13] | [14] | [15]
inactive: all other assays above

CCCCCCCCCCOC(=O)c1ccccc1C(=O)OCCCCCCCC
inactive: [1] | [3] | [7] | [17] | [8] | [9] | [10] | [11] | [12] | [18]

CCNC(=S)NCC
inactive: [1] | [4] | [6] | [7] | [17] | [9] | [10] | [11] | [12] | [18]

CCCCCCCCCCCCCC(=O)OCC
not listed: [3] | [8] | [10] | [13] | [14] | [15] | [16]
inactive: all other assays above

C=C(C)C(=O)OCCC[Si](OC)(OC)OC
inactive: [1] | [3] | [7] | [17] | [8] | [9] | [10] | [11] | [12] | [18]
